Screening data as filed in PubChem BioAssay.
The full list was thinned out, with hits kept by preference.
IMPase Li inh – qHTS Assay for Identifying the Cell-Membrane Permeable IMPase Inhibitors: Potentiation with Lithium; Potency, µM (titrated, usually from 59.4 µM), usual class: inhibitors; CHO-M1 cells, IP1 TR-FRET (IP-One), carbachol + lithium; actives 0.35% (n = 210,000);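 further: IP1 builds up when IMPase is blocked and the TR-FRET signal falls; nearly all actives have a fitted effect of over 50% in size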
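CHO cells stably expressing M1 receptor (2000/well, cultured 16–30 h) treated 30 min at 37C with compound plus low lithium. Cytosolic IP1 by TR-FRET (665/620 ratio and 620 channel) after 10 min lysis; AC50 by Hill fit.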
PNC assembly inh – High Content Assay for Compounds that inhibit the Assembly of the Perinucleolar Compartment; PC3M PTB-GFP, PNC prevalence imaging, 16 h; stronger effect = lower value; activity change (PNC), negative = inhibition, % at 10 µM; actives 3.1% (n = 140,000); AID 2417, 2010;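 active means readout at or below -70, meaning at least 70% loss of cells showing the perinucleolar compartment, a nuclear body marking cancer cells; inconclusive means readout between -30 and a set limit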
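Compounds are pinned in duplicate onto adhered PC3M cells stably expressing GFP-tagged PTB and incubated 16 h at 37 C. Cells are then fixed, nuclei stained with Hoechst, and PNC-positive cells counted.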
12-hLO inh – qHTS Assay for Inhibitors of 12-hLO (12-human lipoxygenase). Polyunsaturated fatty acid lipoxygenase ALOX12 (Homo sapiens), P18054. purified 12-hLO, xylenol orange hydroperoxide absorbance. Potency, µM (doses to about 57.1 µM), actives largely listed as inhibitors. actives 0.12% (n = 150,000); further: nearly all actives have a fitted effect of over 55% in size
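Hydroperoxide output read as Fe(III)-xylenol orange absorbance, 573-to-405 nm ratio, after 30 min reaction with 40 uM arachidonic acid. Enzyme: 150 nM purified human 12hLO, 15 min compound preincubation; 25 mM Hepes pH 7.0, room temperature.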
IMPase cell inh – qHTS Assay for Identifying the Cell-Membrane Permeable IMPase Inhibitors. Inositol monophosphatase 1 (Rattus norvegicus), P97697. CHO-M1 cells, IP1 accumulation, HTRF TR-FRET ratio. inhibition (IP1 accumulation), % at 46.1 µM. 120,000 tested, under 10 active. AID 901, 2007; active means well fitted curve in the direction sought with a large enough effect in the signal ratio, not every such curve was filed as active; inconclusive means small, poorly fitted or top-dose-only effect, or a change in a side signal; inactive means no such curve, though single readings can be large or run the other way; the % refers to the signal ratio;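 further: cells stimulated with carbachol in lithium chloride buffer; higher means more IMPase inhibition seen as more IP1 and lower FRET ratio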
Target sequence (P97697 whole entry, looked up): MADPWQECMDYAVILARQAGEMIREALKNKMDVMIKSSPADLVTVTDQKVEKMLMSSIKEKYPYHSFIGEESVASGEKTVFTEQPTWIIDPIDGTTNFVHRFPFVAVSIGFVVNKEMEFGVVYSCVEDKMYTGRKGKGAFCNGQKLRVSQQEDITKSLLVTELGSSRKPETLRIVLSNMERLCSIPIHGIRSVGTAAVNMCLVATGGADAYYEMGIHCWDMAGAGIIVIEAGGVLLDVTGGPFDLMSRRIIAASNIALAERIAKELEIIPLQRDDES
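CHO-M1 cells (CHO stably expressing M1 receptor), compound up to 46 uM final, stimulated with carbachol (50 uM as added) in buffer with 50mM LiCl, pH 7.4, 30 min at 37C. Cytosolic IP1 read by TR-FRET; AC50 from Hill fits.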
Of the large screens only hits and unclear results are named; the others gave an inactive call. Unless noted, the call rests on the fitted dose curve; in most records, active means well fitted curve in the direction sought with a large enough effect; inconclusive means small, poorly fitted or top-dose-only effect, or another doubt; inactive means no such curve, though single readings can be large; an effect the other way counts as inactive or inconclusive.

CCOC(=S)SCC(=O)N1CCc2cc(OC)ccc2C1C1C(=O)CCCC1=O (stereo unspecified)	PNC assembly inh -99
O=C(Nc1nc(-c2cccs2)c(C(=O)C(F)(F)F)s1)c1ccccc1	none (no result: IMPase cell inh)
CC/C(C)=N/O	none (no result: PNC assembly inh, IMPase cell inh)
O=C(NCc1ccccn1)Nc1ccc(Cl)c(Cl)c1	PNC assembly inh -84
COC(=O)c1ccc(CN2C(=O)NC3(CCCCC3)C2=O)cc1	none (no result: PNC assembly inh, 12-hLO inh, IMPase cell inh)
COc1ccc(-n2nc3cc(C)c(NC(=S)NC(=O)c4ccccc4C)cc3n2)cc1	IMPase Li inh 13µM
S=C1NCCc2ccccc2C1c1ccccc1Cl (stereo unspecified)	none
COc1cccc(-c2cc(C(=O)Nc3nc4ccccc4s3)c3ccccc3n2)c1	PNC assembly inh -115, 12-hLO inh inconclusive
CCCS(=O)(=O)NCCc1cc2ccc(C)cc2[nH]c1=O	none
COC(=O)Cc1c[nH]c2cccc(OCC(O)CN(Cc3ccccc3)C(C)C)c12 (stereo unspecified)	PNC assembly inh -80
COc1ccc(CCNC(=O)COc2ccc(-c3ccccc3)cc2)cc1OC	IMPase Li inh 10µM
O=C(O)c1cccc(C[C@H](Br)C(=O)O)c1	none (no result: PNC assembly inh, IMPase cell inh)
COc1ccc(-c2cn3c(C)c(C(=O)Nc4ccncc4)sc3n2)cc1	IMPase Li inh 5.6µM, PNC assembly inh inconclusive, IMPase cell inh inconclusive
Cc1cc(N2C(=O)C(O)=C(C(=O)c3cccs3)C2c2ccccc2)no1 (stereo unspecified)	IMPase Li inh 14µM, IMPase cell inh inconclusive
CCOc1cc(NC(=S)Nc2ccccc2OC)c(OCC)cc1NC(=O)c1ccccc1C	PNC assembly inh -109, 12-hLO inh inconclusive
O=C(CSc1nnc(-c2ccco2)n1Cc1ccccc1)NC(=O)NCc1ccccc1	PNC assembly inh -92
CCCCC(=O)Nc1cc2nn(-c3ccc(OC)cc3)nc2cc1C	IMPase Li inh inconclusive
CCOC(=O)Cc1csc(-n2sc3ccccc3c2=O)n1	IMPase Li inh 7.9µM, 12-hLO inh 4.5µM, IMPase cell inh inconclusive
O=C(c1ccco1)N1CCN(CCOCCOc2cccc3ccccc23)CC1	PNC assembly inh -80
CCOc1cc(OCC)c(C(C)=O)cc1OCC	none (no result: PNC assembly inh, IMPase cell inh)
Cc1cc(C)c(S(=O)(=O)Nc2ccccc2C(=O)O)cc1C	none (no result: IMPase Li inh, PNC assembly inh, IMPase cell inh)
COc1ccc(CCNC(=S)NC(=O)c2ccccc2)cc1OC	PNC assembly inh -101, 12-hLO inh 14µM
CSc1ccc2c(c1)N(CCC1CCCCN1C)c1ccccc1S2 (stereo unspecified)	PNC assembly inh -115 (no result: IMPase cell inh)
c1ccc2c(c1)CCCC2C1=NCCN1 (stereo unspecified)	none (no result: IMPase cell inh)
CN1CCN(C2CCCCCC2)CC1	PNC assembly inh -118.9
CN1CC(O)C2=CC(=O)C(=O)C=C21 (stereo unspecified)	none (no result: PNC assembly inh, 12-hLO inh, IMPase cell inh)
COC(=O)c1cnn2c(C)c(Cc3cccc(F)c3)c(C)nc12	PNC assembly inh -87.9
O=C(CN1CCC(n2nnc3cc(F)ccc32)CC1)NCc1ccco1	PNC assembly inh -118
O=C(O)c1cccc(N/N=C/C2=C(Cl)c3cc(Cl)ccc3SC2)c1	none (no result: PNC assembly inh, 12-hLO inh, IMPase cell inh)
Cc1ccc(C)c(N2CCN(C(=O)C3CCCN(S(=O)(=O)c4c(C)[nH]c(=O)[nH]c4=O)C3)CC2)c1 (stereo unspecified)	PNC assembly inh -86
CC(C)=CCC1=C(O)c2ccccc2C(=O)C1=O	none (no result: PNC assembly inh, IMPase cell inh)
O=C(Cn1nc(C(F)(F)F)c2c1CCC2)Nc1ccccc1C(F)(F)F	PNC assembly inh -100
CN(C)CCN(c1ccccn1)c1ccccn1	none (no result: PNC assembly inh, IMPase cell inh)
CCc1nnc(NC(=O)CSc2nc3ccccc3s2)s1	none
O=C(CN1CCCCCC1)N1c2ccccc2C=Cc2ccccc21	PNC assembly inh -106
Cc1ccsc1-c1nc(CN2CCCC2c2ccc(F)cc2)c(C)o1 (stereo unspecified)	none (no result: PNC assembly inh, 12-hLO inh, IMPase cell inh)
O=C(NNC(=O)c1ccco1)c1cccc([N+](=O)[O-])c1	none
CCC1CCc2c(sc3ncnc(N4CCOCC4)c23)C1 (stereo unspecified)	PNC assembly inh -126
O=C(Nc1nccs1)c1ccc(COc2ccc(F)cc2)o1	IMPase Li inh inconclusive
COC(=O)Cc1sc(-c2ccccn2)nc1-c1ccccc1	none (no result: PNC assembly inh, 12-hLO inh, IMPase cell inh)
N#Cc1nc(-c2ccco2)oc1N1CCCC1	none
CSCCC(NC(=O)c1ccc(Cl)cc1)C(=O)OCC(=O)c1ccc[nH]1 (stereo unspecified)	PNC assembly inh -119.3
